According to PubChem BioAssay (NCI):
About 79,000 compounds went through this panel and 15% of them were active in at least one assay; those are over-represented in the sample as a whole. A number with no mark means an inactive call. The source made the active and inactive calls. Cut-off read from the data, not from the text of the source: active = growth inhibition above about 70%; inactive = the rest.

Assay: NCI Yeast Anticancer Drug Screen. Data for the rad18 strain (AID 177)
Settings: S. cerevisiae rad18 mutant growth inhibition, active compounds read high
Protocol: Growth inhibition of yeast strains with defined genetic alterations is measured as a screen for potential anti-cancer activity. Selected strains with alterations in DNA damage repair or cell cycle control were exposed to compounds and growth inhibition was measured relative to vehicle treated controls. The strain used in this assay is rad18

| SMILES | growth inhibition (at 1.2 µM) [%] | growth inhibition (at 3.7 µM) | growth inhibition (at 11.0 µM) | growth inhibition (at 33.0 µM) | growth inhibition (at 100.0 µM) |
| --- | --- | --- | --- | --- | --- |
| Oc1ccc(NCn2c(=S)sc3ccccc32)cc1 | -1 | -5% | -11% | 48% | 96% (active) |
| Clc1ccc(SC(/C=C/NNC2=NC(c3ccccc3)C(c3ccccc3)=NN2)c2ccccc2)cc1 (stereo not given) | 2 | 9% | 23% | 41% | 80% (active) |
| O=C(c1cc(Br)ccc1O)c1cc(Br)ccc1O | 32 | 89% (active) | 99% (active) | 99% (active) | 99% (active) |
| O=C(OCCN1CCCCCC1)C(c1ccsc1)C1CCCCC1 (stereo not given) | 7 | 18% | 34% | 34% | 43% |
| c1ccc2c(c1)sc1nc3ccncc3nc12 | 0 | -3% | 1% | 10% | 22% |
| CC(C)C1=CC2=C[C@H](O)[C@H]3C(C)(C)CCC[C@]3(C)C2=C(O)C1=O | -6 | 27% | 99% (active) | 99% (active) | 92% (active) |
| Cc1ccc(CSC(N)=Nc2ccccc2)cc1C | 6 | -7% | 2% | 0% | 31% |
| CCCCN(CCCC)CCSc1ccc(Cl)cc1 | -8 | -11% | -7% | 2% | 89% (active) |
